These results are taken from PubChem BioAssay.

“And” between values parts separate entries of the source, which are not always exact repeats. Equal entries are not always repeated. For some of these results: Potency and affinity values are given separately. The source made the active and inactive calls. Cut-off read from the data, not from the text of the source, unless noted: active = parasite load remaining mostly below about 12% (no sharp cut-off); inactive = mostly above about 10%.

As a reminder, the inhibition is the change of the read-out against control, counted positive when it falls. In general, viability refers to a read-out of living cells in per cent, often relative to untreated cells.

The nature of assay [1]: blockers of polyQ-driven CASP3 activation – cell-based (AID 1583). Conditions: polyglutamine-induced caspase-3 activation, cell assay; stronger effect = higher value;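 tested at 10 µM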.
Assay [2] in a line: yeast 75Q aggregation reduction – 75Q-TubU reporter (AID 1593). The note with it: Yeast 75Q polyglutamine aggregation reporter.
The nature of assay [3]: restoration of touch response, mutant HTT neurons – whole organism, C. elegans mechanosensory neurons, N-terminal huntingtin (AID 1599). The note with it: C. elegans polyQ-huntingtin mechanosensory neurons, stronger effect = higher value.
Assay [4] is described as follows: blockers of cytochrome c efflux from mitochondria – biochemical, purified mitochondria (AID 1603).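 Note: mouse liver mitochondria challenged with calcium chloride; signal normalized to the plate average as 100%.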 The note with it: stronger effect = lower value.
The nature of assay [5]: polyglutamine aggregate formation blockers (AID 1604). Conditions: polyglutamine-induced protein aggregation inhibition assay; stronger effect = higher value; tested at 2.5 µM.
A short description of assay [6]: glutamate transport activators, MN-1 cells, MN-1 cell line (AID 1612).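 Note: tested at 1 µM final; 0% = mean of DMSO vehicle wells on each plate; positive means more glutamate uptake than control and negative means less.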 Conditions: MN-1 motor neuron cells, stronger effect = higher value.
Assay [7] in a line: GFP-Q80 aggregate reduction, neuronal-like cells, cell-based, NGF-treated PC12, GFPQ80 (AID 1614).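 Note: lower means fewer inclusions and 0 means no inclusions at all.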 Conditions: PC12 NGF-treated GFP-polyQ80 inclusion reduction.
A short description of assay [8]: 75Q-TubH aggregate inhibition, S. cerevisiae, yeast (AID 1616). Conditions: S. cerevisiae 75Q-TubH polyglutamine aggregation suppression; stronger effect = higher value.
A short description of assay [9]: compounds altering circadian rhythm period length – cell-based, LOPAC library, luminescence reporter (AID 2774; call rule not given here;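 note: values are relative to mean of DMSO wells on each plate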). Conditions: circadian reporter cells, at 7 µM, actives lie on both sides.
A short description of assay [10]: P. berghei load reduction in hepatocytes – cell-based, HepG2, luciferase luminescence, HepG2 viability, primary screen (AID 624349).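 Note: 100% = mean of DMSO negative control wells on the same plate.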 The note with it: P. berghei liver stage in HepG2, luciferase luminescence, concentration not given here; parasite load remaining: stronger effect = lower value; viability: measured here: HepG2 viability without parasites.
Assay [11] concerns Hepatitis C virus NS3 helicase. As to the kind of experiment: blockers of NS3h binding to ssDNA – biochemical, fluorescence polarization, LOPAC1280 library, primary screen (AID 687035; in the data active = inhibition above about 37%). Conditions: Purified HCV NS3 helicase, Cy5-dT15 ssDNA binding fluorescence polarization; stronger effect = higher value; concentration not given here.
In assay [12] the target is 6-phosphogluconate dehydrogenase, decarboxylating (Homo sapiens) (UniProt P52209). As to the kind of experiment: inhibition of human phosphogluconate dehydrogenase – biochemical, recombinant enzyme, NADPH absorbance, primary screen (AID 1159550;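 active = at least 20% inhibition of 6-phosphogluconate dehydrogenase activity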). Conditions: recombinant 6PGD, NADPH absorbance 341 nm; at 10 µM; stronger effect = higher value.
A short description of assay [13]: EMT-state selective cytotoxicity in co-culture – imaging, PC-3E GFP, TEM4-18 mCherry, primary screen (AID 1345086;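 active = compounds killing one labelled cell type while sparing the other, by normalised counts and ratio limits, not self-fluorescent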;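 for all read-outs here: cells exposed to compound for 72 h before imaging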;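 for red/green cell ratio (normalised): normalised mesenchymal count divided by normalised epithelial count so high means epithelial killing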). Conditions: PC-3E GFP / TEM4-18 mCherry co-culture, imaging cell counts, at 1 µM; for red/green cell ratio (normalised): actives lie on both sides, counts scaled to control wells, 1 = unselective.
Assay [14] can be described thus: viability loss with induced miR-34 in A549 – imaging, A549 dox-inducible miR-34, nuclei and caspase counts, primary screen (AID 1347080;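 active = compounds whose cell count with miR-34 switched on is under 0.7 times the count with it off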). The note with it: A549 miR-34 inducible, Hoechst nuclei count, 48 h.
Assay [15] in a line: blockers of cellular phospholipid synthesis – cell-based, LOPAC library, screen 4, primary screen (AID 1347384; call rule not given here). Conditions: animal cells, phospholipid biosynthesis inhibition screen; at 10 µM.
The target in assay [16] is Mitogen-activated protein kinase 7 (Homo sapiens) (UniProt Q13164). Kind of assay: Gal4-ERK5 driven luciferase induction – cell-based, HTS, primary screen (AID 1508626;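 active = luciferase signal above three times the same-plate solvent-only control wells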;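 note: luciferase driven by Gal4-ERK5 fusion binding five Gal4 sites before minimal TATA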). Conditions: HeLa Gal4-ERK5 transactivation, 18 h, at 5 µM, stronger effect = higher value.
A short description of assay [17]: galactose survival enhancers in mitochondrial complex I cybrids – cell-based, galactose medium, ATP luminescence, primary screen (AID 1645843;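 active = z-score of at least 1.8 in each of two replicates, scored against plate mean and spread of sample wells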;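 note: positive z means more ATP and so rescue of galactose-driven cybrid death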). The note with it: complex I mutant cybrid cells, 72 h, stronger effect = higher value.
For assay [18], the target named is NAD(+) hydrolase SARM1 (Homo sapiens) (UniProt Q6SZW1). Kind of assay: blocking NAD cleavage by SARM1 SAM-TIR – cell lysate, NAD-Glo luminescence (AID 1508614;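 active = compound whose remaining NAD level is above about 45 nM, limit read from the data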;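 note: higher remaining NAD means stronger inhibition of SARM1 NADase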). Conditions: SAM-TIR HEK293T lysate NADase, at 1 µM, stronger effect = higher value.
Setting [19] is: measured here: epithelial PC-3E GFP cell survival.
[20] abbreviates: measured here: mesenchymal TEM4-18 mCherry cell survival.
Setting [21] is: stronger effect = lower value, cell number ratio, induced over uninduced.
Setting [22] is: measured here: relative caspase fold change +Dox/-Dox.
[23] abbreviates: measured here: total cells with miR-34 induction, stronger effect = lower value.
Where [24] appears, read: measured here: total cells without miR-34 induction.

Mitogen-activated protein kinase 7 (Homo sapiens), sequence (Q13164 whole entry, looked up, the tested form may be a part): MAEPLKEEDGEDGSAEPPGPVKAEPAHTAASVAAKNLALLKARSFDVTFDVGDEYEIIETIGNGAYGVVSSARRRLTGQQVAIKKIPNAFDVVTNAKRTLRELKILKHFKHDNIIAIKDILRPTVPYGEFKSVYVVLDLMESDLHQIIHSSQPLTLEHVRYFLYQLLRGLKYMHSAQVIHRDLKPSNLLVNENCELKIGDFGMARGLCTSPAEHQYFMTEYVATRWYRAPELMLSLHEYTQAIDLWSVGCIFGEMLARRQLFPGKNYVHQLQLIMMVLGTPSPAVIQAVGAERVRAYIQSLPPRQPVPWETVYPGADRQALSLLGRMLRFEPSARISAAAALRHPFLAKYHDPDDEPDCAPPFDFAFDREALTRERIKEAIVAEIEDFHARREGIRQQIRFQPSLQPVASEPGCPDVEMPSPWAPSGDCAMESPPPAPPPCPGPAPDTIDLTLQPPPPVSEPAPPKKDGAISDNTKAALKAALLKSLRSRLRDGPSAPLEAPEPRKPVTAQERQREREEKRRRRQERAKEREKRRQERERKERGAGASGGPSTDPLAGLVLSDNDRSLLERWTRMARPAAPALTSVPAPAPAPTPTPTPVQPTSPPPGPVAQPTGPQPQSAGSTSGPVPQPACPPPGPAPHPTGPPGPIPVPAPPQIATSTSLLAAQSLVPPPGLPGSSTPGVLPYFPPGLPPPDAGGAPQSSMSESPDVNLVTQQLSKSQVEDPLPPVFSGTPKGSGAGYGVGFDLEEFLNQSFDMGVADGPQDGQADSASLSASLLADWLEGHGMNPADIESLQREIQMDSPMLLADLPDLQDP
6-phosphogluconate dehydrogenase, decarboxylating (Homo sapiens), sequence (P52209 whole entry, looked up): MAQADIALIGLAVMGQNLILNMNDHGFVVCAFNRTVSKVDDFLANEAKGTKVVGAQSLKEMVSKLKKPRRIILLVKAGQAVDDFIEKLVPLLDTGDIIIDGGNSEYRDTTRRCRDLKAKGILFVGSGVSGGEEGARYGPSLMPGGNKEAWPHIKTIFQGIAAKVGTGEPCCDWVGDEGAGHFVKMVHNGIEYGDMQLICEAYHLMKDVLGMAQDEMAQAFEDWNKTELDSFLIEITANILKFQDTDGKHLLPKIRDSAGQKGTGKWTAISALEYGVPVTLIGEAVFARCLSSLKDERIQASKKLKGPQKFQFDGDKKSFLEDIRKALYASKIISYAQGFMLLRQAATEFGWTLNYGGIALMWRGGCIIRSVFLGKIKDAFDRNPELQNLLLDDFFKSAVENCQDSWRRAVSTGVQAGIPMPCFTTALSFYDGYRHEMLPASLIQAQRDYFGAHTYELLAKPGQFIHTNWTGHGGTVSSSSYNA
NAD(+) hydrolase SARM1 (Homo sapiens), sequence (Q6SZW1 whole entry, looked up): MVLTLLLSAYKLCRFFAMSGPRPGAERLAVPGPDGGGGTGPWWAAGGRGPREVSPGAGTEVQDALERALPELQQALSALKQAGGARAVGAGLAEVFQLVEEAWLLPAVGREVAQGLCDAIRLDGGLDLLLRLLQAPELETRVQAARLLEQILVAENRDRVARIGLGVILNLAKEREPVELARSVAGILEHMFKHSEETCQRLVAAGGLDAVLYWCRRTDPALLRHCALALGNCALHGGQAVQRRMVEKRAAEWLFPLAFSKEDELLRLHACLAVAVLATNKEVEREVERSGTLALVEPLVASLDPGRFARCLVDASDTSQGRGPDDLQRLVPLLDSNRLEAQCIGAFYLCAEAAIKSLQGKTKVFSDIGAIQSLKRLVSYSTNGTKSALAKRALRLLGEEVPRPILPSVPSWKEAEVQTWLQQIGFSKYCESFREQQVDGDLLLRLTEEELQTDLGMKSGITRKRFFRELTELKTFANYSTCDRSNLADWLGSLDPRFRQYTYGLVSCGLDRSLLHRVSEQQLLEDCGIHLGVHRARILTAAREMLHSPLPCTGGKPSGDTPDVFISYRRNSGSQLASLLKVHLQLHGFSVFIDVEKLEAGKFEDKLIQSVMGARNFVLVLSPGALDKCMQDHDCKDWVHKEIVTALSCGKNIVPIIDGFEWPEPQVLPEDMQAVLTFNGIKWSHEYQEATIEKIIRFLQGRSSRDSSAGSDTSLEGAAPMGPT

Take `NC(N)=NCCCCN=C(N)N`: the inhibition in assay [1] is 0.26%; in assay [11], -3% (inactive); in assay [12], -2.55% (inactive). The molecule further came in with a score in assay [2] of 1.07. Moreover, in assay [3], the rescue above control was -1.01. The cytochrome c release ratio in assay [4] worked out at 1.43. Besides, in [5], the inhibition of aggregation was 83.3%. For the same molecule, the glutamate uptake change in assay [6] amounted to 11.5%. Besides, the inclusion score in assay [7] is 2. Moreover, the aggregation suppression score in assay [8] stood at 1.37. Also, the period change in [9] was 0.195 h (inactive). In assay [10], the parasite load remaining is 111% (inactive). The viability in [10] worked out at 108%. Also, the red/green cell ratio (normalised) in [13] is 0.92 (inactive). Moreover, the normalised cell number came to 1.06 in assay [13] (setting [19]) and 0.97 in assay [13] (setting [20]). The fold change in assay [14] (setting [21]) is 0.968 (inactive) and 0.866 (inactive); in [14] (setting [22]), 0.983 and 0.933. For the same molecule, the cell count in [14] (setting [23]) was 9930 and 7710; in assay [14] (setting [24]), 10300 and 8910. Also, the molecule was called inactive in assay [15]. In addition, the luciferase signal in [16] is 52 AU (inactive). Further, the z-score in assay [17] was 0.645 (inactive).
For `C=C1c2c(Cl)ccc(O)c2C(O)=C2C(=O)[C@]3(O)C(O)=C(C(N)=O)C(=O)[C@@H](N(C)C)[C@@H]3[C@@H](O)[C@H]12`, the results for the inhibition in [1] and in [12] were -20.8% and 10.5% (inactive), respectively. Besides, the score in assay [2] was 0.46. In assay [3], this molecule yielded a rescue above control of 1.02. The cytochrome c release ratio in [4] is 0.58. This molecule returned an inhibition of aggregation in assay [5] of 84.6%. For the same molecule, the glutamate uptake change in assay [6] stood at 0.44%. In assay [7], this molecule gave an inclusion score of 1. This molecule also yielded an aggregation suppression score in assay [8] of 0.198. Moreover, in [10], the parasite load remaining is 145% (inactive) and 78.4% (inactive) and 31.4% (inactive). The viability in assay [10] is 71.2% and 75.1% and 92.1%. For the same molecule, the red/green cell ratio (normalised) in assay [13] was 0.85 (inactive). Also, the normalised cell number came out at 0.99 in assay [13] (setting [19]) and 0.84 in [13] (setting [20]). Besides, the fold change in assay [14] (setting [21]) was 0.864 (inactive); in [14] (setting [22]), 1.07. The values for the cell count in assay [14] (setting [23]) and in [14] (setting [24]) were 8250 and 9550, respectively. In addition, in assay [18], the remaining NAD is 10 nM (inactive). Also, in assay [16], the luciferase signal was 40 AU (inactive).
As for `NCCCS(=O)(=O)O`, the inhibition in assay [1] was -8.14%; in assay [11], -1% (inactive); in assay [12] it was 6.14% (inactive). Also, the score in assay [2] is 1.19. Moreover, in assay [3], the rescue above control is -7.13. Besides, the cytochrome c release ratio in assay [4] was determined as 1.17. This molecule displayed an inhibition of aggregation in assay [5] of 80.3%. Moreover, in assay [6], the glutamate uptake change turned out to be 3.02%. The same molecule came in with an inclusion score in assay [7] of 2. Besides, the aggregation suppression score in assay [8] was determined as 1.7. For the same molecule, in [9], the period change is 0.415 h (inactive). In assay [10], the parasite load remaining is 106% (inactive). Besides, the viability in assay [10] turned out to be 72.2%. The red/green cell ratio (normalised) in [13] is 0.83 (inactive). Further, the normalised cell number in [13] (setting [19]) came to 1.23; in [13] (setting [20]), 1.02. Also, the fold change in assay [14] (setting [21]) was 0.922 (inactive); in assay [14] (setting [22]), 2.79. In addition, the cell count in assay [14] (setting [23]) was found to be 6500; in assay [14] (setting [24]), 7050. Moreover, the molecule was called inactive in [15]. The luciferase signal in assay [16] was 56 AU (inactive). In addition, in [17], the z-score was 0.265 (inactive).
As for `NCC(O)CC(=O)O` (centres undefined), the results for the inhibition in assay [1] and in [12] were 11.2% and -18.3% (inactive), respectively. The same molecule came in with a score in assay [2] of 1.7. Also, the rescue above control in assay [3] is -10.6. The cytochrome c release ratio in assay [4] was 1.09. The molecule also showed an inhibition of aggregation in [5] of 57.7%. The molecule further gave a glutamate uptake change in assay [6] of 9.66%. Also, in assay [7], the inclusion score stood at 2. Moreover, the aggregation suppression score in assay [8] stood at 1.63. For the same molecule, the parasite load remaining in assay [10] was 157% (inactive). In assay [10], the viability was found to be 91.4%. Besides, the red/green cell ratio (normalised) in [13] was 0.75 (inactive). Moreover, the normalised cell number was 1.28 in assay [13] (setting [19]) and 0.96 in [13] (setting [20]). The remaining NAD in assay [18] is 10 nM (inactive). For the same molecule, the luciferase signal in [16] is 44 AU (inactive).
For the molecule `O=C1NS(=O)(=O)c2ccccc21`, the values for the inhibition in assay [1] and in [12] were 13.8% and 10.4% (inactive), respectively. In assay [2], the score was determined as 0.92. In [3], this molecule came in with a rescue above control of -8.57. In addition, the cytochrome c release ratio in assay [4] stood at 0.95. For the same molecule, in assay [5], the inhibition of aggregation came to 78.3%. In [6], this molecule gave a glutamate uptake change of 6.02%. The same molecule gave an inclusion score in [7] of 2. The aggregation suppression score in [8] amounted to 1.22. The parasite load remaining in [10] was 95.1% (inactive) and 37.4% (inactive). Further, the viability in [10] is 71.8% and 92.3%. In addition, the red/green cell ratio (normalised) in assay [13] is 1.14 (inactive). Further, the results for the normalised cell number in [13] (setting [19]) and in assay [13] (setting [20]) were 1.03 and 1.17, respectively. The remaining NAD in assay [18] is 10 nM (inactive). The luciferase signal in assay [16] was 40 AU (inactive).
As for `COc1cc2cc3c4cc(OC)c(OC)cc4cc[n+]3c(C)c2cc1OC`, the parasite load remaining in assay [10] was 91.2% (inactive) and 45.3% (inactive) and 68.5% (inactive). In addition, the viability in assay [10] is 98.6% and 66.5% and 73.3%. Moreover, the inhibition in [12] is 13.7% (inactive). Further, the red/green cell ratio (normalised) in assay [13] is 0.8 (inactive). Besides, the normalised cell number amounted to 1 in [13] (setting [19]) and 0.8 in assay [13] (setting [20]). For the same molecule, the fold change in assay [14] (setting [21]) was 0.879 (inactive); in assay [14] (setting [22]) it was 1.23. Moreover, the results for the cell count in [14] (setting [23]) and in assay [14] (setting [24]) were 8980 and 10200, respectively. For the same molecule, the luciferase signal in assay [16] was 72 AU (inactive).
